Sampled rows, rich in hits. Any-hit rate of the full collection: about 7.5%.
ELG1 genotox – qHTS screen for small molecules that induce genotoxicity in human embryonic kidney (HEK293T) cells expressing luciferase-tagged ELG1; 330,000 tested, 1.3% active; HEK293T ELG1-luciferase reporter, luminescence, 16 h; Potency, µM (titrated, usually from 46 µM), inactives show top-dose activity change, positive = activation, most hits filed as activators; further: % of control where 0% means no effect; nearly all actives have a fitted effect of over 60% in size
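16 hr compound incubation (37 °C, 5% CO2) of HEK293T cells carrying luciferase-tagged ELG1; luciferase then measured by ONE-Glo luminescence after 30 min at RT.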
Rab9 promoter act – qHTS Assay for Rab9 Promoter Activators. Huh7 Rab9 promoter-luciferase reporter, luminescence, 24 h. Potency, µM (top dose mostly 9.22 µM), for inactives: at the top dose activation, negative = inhibition, hits mostly activators. 320,000 tested, 2.8% active; further: % of control where 0% means no effect; nearly all actives have a fitted effect of over 60% in size
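Luciferase signal after 10 min detection reagent at ambient indicates Rab9 promoter upregulation; stably transfected Huh7 cells were treated 24 h with compound in DMSO at 37 °C, 5% CO2.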
NPC1 promoter act – qHTS Assay for NPC1 Promoter Activators; Huh7 NPC1 promoter luciferase reporter, 24 h; Potency, µM (titrated, usually from 9.22 µM), without a hit: at the highest dose activation, hits mostly activators; 320,000 tested, 2.4% active; AID 485313, 2010; further: % of control where 0% means no effect; nearly all actives have a fitted effect of over 60% in size
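NPC1 promoter–luciferase Huh7 cells; 24 h compound; luminescence.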
FLuc counter – qHTS profiling assay for firefly luciferase inhibitor/activator using purifed enzyme and Km concentrations of substrates (counterscreen for miR-21 project) | Luciferin 4-monooxygenase (Photinus pyralis), P08659 | purified FLuc, Km substrates, luminescence inhibition | Potency, µM (highest dose often 57.5 µM), without a hit: top-dose activity change, negative = inhibition, hits mostly inhibitors | 360,000 tested, 6.9% active | AID 588342, 2011;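 further: plate controls were vehicle for no effect and reference inhibitor for full effect; nearly all actives have a fitted effect of over 55% in size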
Target sequence (P08659 whole entry, looked up): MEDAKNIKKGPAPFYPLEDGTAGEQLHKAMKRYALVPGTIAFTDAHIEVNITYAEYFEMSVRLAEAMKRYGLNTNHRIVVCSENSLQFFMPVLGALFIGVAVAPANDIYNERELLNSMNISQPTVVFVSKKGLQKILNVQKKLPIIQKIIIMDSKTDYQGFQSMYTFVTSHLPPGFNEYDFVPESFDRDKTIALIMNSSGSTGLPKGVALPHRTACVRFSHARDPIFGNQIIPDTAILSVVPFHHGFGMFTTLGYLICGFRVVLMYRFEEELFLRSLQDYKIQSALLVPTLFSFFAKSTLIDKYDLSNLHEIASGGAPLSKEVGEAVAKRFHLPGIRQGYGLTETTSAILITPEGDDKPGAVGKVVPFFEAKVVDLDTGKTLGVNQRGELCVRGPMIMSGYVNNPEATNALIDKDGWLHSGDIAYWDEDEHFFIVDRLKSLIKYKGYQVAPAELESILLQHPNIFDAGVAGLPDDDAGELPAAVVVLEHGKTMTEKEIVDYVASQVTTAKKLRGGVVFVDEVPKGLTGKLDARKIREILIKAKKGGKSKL
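Biochemical qHTS of compounds, final roughly 60 µM downward over six points, against 10 nM purified firefly luciferase using Km concentrations of substrates (10 uM D-luciferin, 10 uM ATP) in Tris acetate pH 7.5 buffer; luminescence output.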
SMN2 splice up – qHTS Assay for Enhancers of SMN2 Splice Variant Expression; 210,000 tested, 2.8% active; AID 1458, 2008; Potency, µM (highest dose often 46.1 µM), for the others: at the highest dose activity change, positive = activation, actives largely listed as activators; HEK293 SMN2-luciferase splicing reporter, luminescence, 30-36 h; further: % of control where 0% means no effect; nearly all actives have a fitted effect of over 55% in size
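HEK293 cells carry an SMN2 […]–luciferase reporter in which exon 7 inclusion puts luciferase in frame. Cells were plated 10-12 h before compound addition, then incubated 30-36 h at 37C. ONE-Glo luminescence was read; sodium butyrate at 4.5 mM final served as control.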
An asterisk follows results filed as active; ? = inconclusive; · = no result given; ! = not confirmed by another sample; [ ] = another dose, or the depositor's remark. The call rests on the fitted dose curve; in most records, active means well fitted curve in the direction sought with a large enough effect; inconclusive means small, poorly fitted or top-dose-only effect, or another doubt; inactive means no such curve, though single readings can be large; an effect the other way counts as inactive or inconclusive. Potency means the concentration at half of the fitted maximal effect.

SMILES	ELG1 genotox	Rab9 promoter act	NPC1 promoter act	FLuc counter	SMN2 splice up
CC(=O)CCC1CC(c2ccc(Cl)cc2)=NO1 (stereo not drawn)	?	1.41µM*	1.12µM*	7.57µM*	·
COc1ccc(C(=O)OCc2c(-c3ccccc3)ncc3ccccc23)cc1	-0.1%	·	·	·	·
CCOc1ccccc1NC(=O)C(=O)NCCc1sc(-c2cccc(F)c2)nc1C	·	·	·	3.9%	·
CCN(CC)CCNC(=O)CSc1nc2nc(C)c(Cc3ccccc3)c(C)n2n1	·	·	·	-0.9%	5.1%
O=C(N/N=C/c1ccc2c(c1)OCO2)c1ccc2ccccc2n1	?	14.8%	1.6%	3.01µM*	0.8%
Clc1ccc(/C=N/N2CCCCC2)cc1	11.7%	21.7%	11.7%	10.7µM*	·
O=C(NCCc1csc(-c2cccnc2)n1)c1ccco1	-3.9%	6.9%	-1.5%	-1.1%	-9.6%
CC(=O)N1/C(=C/c2ccc(N(C)C)cc2)C(=O)c2ccccc21	-29.2%	0.0%	1.3%	16.9µM*	-37.8%
O=C(Nc1ccc(NC(=O)c2ccc(Cl)cc2Cl)cc1)c1ccc2c(c1)OCO2	1.4%	0.1%	-3.1%	0.1%	·
CCC(C)Sc1ccc(-c2nc3ccc(C)cn3c2NCc2ccccc2)cc1OC (stereo not drawn)	-6.9%	-3.1%	-6.6%	15.1µM*	·
c1ccc2c(-n3cccn3)cccc2c1	?	24.3%	?	15.1µM*	-4.1%
CCCC12CN3CC(CCC)(CN(C1)C3c1c[nH]c3ccccc13)C2=O (stereo not drawn)	·	·	·	0.3%	·
Cc1ccsc1/C=C1\SC(N)=NC1=O	14.4%	24.6%	18.5%	?	15.4%
O=C1N/C(=N\N=C\c2cccnc2)SC1Cc1ccc(SC(F)F)cc1 (stereo not drawn)	14.7%	-12.3%	-10.2%	10.7µM*	-66.4%
CCCOc1ccccc1/C=C(\C#N)C(=O)Nc1cccnc1	?	28.0%	8.3%	19µM*	·
COC(=O)c1cccc(NC(=O)/C=C/c2cccc([N+](=O)[O-])c2)c1	0.4%	?	18.0%	?	-20.1%
NC(=O)NC(=O)CN1c2cccc3cccc(c23)S1(=O)=O	2.1%	1.7%	-1.1%	1.5%	·
Cc1cccc(-c2oc3ccc(-c4ccc5c(c4)OCO5)cc3c2/C=C/c2ccc(N)cc2)c1	-2.5%	-5.9%	-0.8%	0.1%	·
O=C(Nc1ccccc1)Nc1csc2ccccc12	16.6%	?	?	12µM*	·
COc1ccc(C(=O)COC(=O)c2cc(-c3cccs3)nc3ccccc23)cc1	·	·	·	2.69µM*	-9.3%
Cc1ccccc1Nc1c(-c2cccnc2)nc2ccc(Br)cn12	-20.4%	-6.5%	0.1%	-1.4%	-28.6%
CCc1ccc(NC2=CC(=O)C(=O)c3ccccc32)cc1	-5.8%	-4.4%	1.3%	10.7µM*	·
COc1ccc(C(C)=O)cc1COC(=O)CCNS(=O)(=O)c1ccc(C(C)=O)cc1	0.9%	0.3%	-7.4%	3.9%	·
COc1ccc(NC(=O)c2ccc(NC(=O)c3ccncc3)cc2)cc1	10.3µM*	-6.7%	0.5%	0.9%	·
Cc1ccccc1OCCN1C(=O)NC2(CCc3ccccc32)C1=O (stereo not drawn)	0.4%	1.2%	0.2%	1.9%	-7.8%
SMILES	ELG1 genotox	Rab9 promoter act	NPC1 promoter act	FLuc counter	SMN2 splice up
COc1cccc(N2CCN(C(=O)c3cnc4c(-c5ccc(F)cc5)c(C)nn4c3C)CC2)c1	·	·	·	-10.4%	·
COC(=O)[C@@H]1C[C@@]1(C)[C@@H](NC(=O)OCc1ccccc1)c1ccccc1	·	·	·	·	-88.1%
Clc1ccc(N=C2SCCS2)cc1	9.5%	27.4%	26.7%	?	·
Cn1c(NC(=O)/C=C/c2ccccc2)cc(=O)n(C)c1=O	?	?	16.0%	21.3µM*	7.94µM*
CCOC(=O)c1cccc(C2=CC(=O)C[C@H](c3ccc(OC)c(OC)c3)C2)c1	-10.6%	-1.3%	-1.0%	-12.9%	·
Cc1cc(NS(=O)(=O)c2ccc(NC(=O)c3cnc4scc(C)n4c3=O)cc2)nc(C)n1	8.1%	-2.2%	0.4%	-2.1%	13.0%
C/C(=N\NC(=O)c1cccc(N/N=C(\C)c2ccccc2)c1)c1ccccc1	13.3%	?	?	13.5µM*	20µM*
O=C(Nc1ccc(Oc2ccccc2)cc1)c1cnc2n(c1=O)CCS2	11.4%	-26.4%	-10.5%	-13.0%	-108.0%
CC(=O)Oc1cccc(/C=C2\Sc3ccccc3C2=O)c1	-2.3%	-3.3%	0.3%	1.69µM*	·
O=C(/C=C/c1ccccc1)N1CCC(c2ccccc2)C1 (stereo not drawn)	6.51µM*	1.58µM*	3.16µM*	4.78µM*	11.2µM*
CC(C)CC1(C(=O)NCC2CC2)C=CCN1C(=O)c1ccccc1 (stereo not drawn)	·	·	·	·	12.6µM*
CCC(=O)NNc1nc2c(F)cc(F)cc2s1	3.5%	0.3%	-0.9%	2.7%	7.3%
CC(=O)c1ccc(S(=O)(=O)Nc2ccc(-c3ccc(N4CCCCCC4)nn3)cc2)cc1	·	·	·	10.7µM*	·
Cc1ccc(/C=C/C(=O)Nc2cc(C)on2)cc1	?	3.98µM*	2.51µM*	?	?
Cc1ccc(C(=O)O/N=C(\N)c2ccccn2)cc1	?	1.12µM*	0.501µM*	0.0239µM*	·
O=c1cc(-c2ccco2)oc2ccc(Cl)cc12	?	24.9%	27.1%	-5.6%	17.9%
Cc1ccccc1Nc1c(-c2ccsc2)nc2c(C)cccn12	·	·	·	?	12.6µM*
Cc1cccc(OC(=O)c2cccnc2)c1	1.1%	-0.3%	-3.1%	-0.3%	·
COc1ccc(OCC(=O)Nc2nccs2)cc1	?	0.447µM*	0.562µM*	3.01µM*	·
C=CC[C@@H](CC(=O)NCCO)C(=O)N[C@@H](COC(=O)[C@@H](CC=C)CC(=O)OC(C)(C)C)Cc1c[nH]c2ccccc12	-4.4%	·	·	·	·
Cc1nnc(SCc2nc3ccccc3s2)n1N	13µM*	-28.7%	10.6%	9.53µM*	·
CC(=O)Nc1nonc1NC(=O)c1ccc(C(C)(C)C)cc1	19.2%	3.55µM*	?	?	?
FCCCOc1ccc(-c2ccnc(-c3ccccc3)n2)cc1	-1.4%	19.9%	10.6%	12µM*	-8.3%
COc1ccc(-c2noc(-c3nnn(-c4cc(C)ccc4C)c3N)n2)cc1	·	·	·	-6.5%	·
c1ccc(-c2cn3nc4c(nc3n2)CCCC4)cc1	0.13µM*	0.126µM*	0.112µM*	0.301µM*	0.501µM*
